Only a selection was taken, and hits are over-represented in it overall.
IDE exosite inh = exo-site inhibitors of human insulin-degrading enzyme | purified IDE, FL-6b probe fluorescence polarization; hits give low values | z-score at 20 µM | 17,000 compounds, 6.3% hits;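 active means z-score of -3 or lower, meaning strong loss of probe binding signal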;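 further: His-tagged human IDE residues 42-1019 made in E. coli with 30 nM FL-6b probe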
Target sequence (P14735 42-1019 limits assumed): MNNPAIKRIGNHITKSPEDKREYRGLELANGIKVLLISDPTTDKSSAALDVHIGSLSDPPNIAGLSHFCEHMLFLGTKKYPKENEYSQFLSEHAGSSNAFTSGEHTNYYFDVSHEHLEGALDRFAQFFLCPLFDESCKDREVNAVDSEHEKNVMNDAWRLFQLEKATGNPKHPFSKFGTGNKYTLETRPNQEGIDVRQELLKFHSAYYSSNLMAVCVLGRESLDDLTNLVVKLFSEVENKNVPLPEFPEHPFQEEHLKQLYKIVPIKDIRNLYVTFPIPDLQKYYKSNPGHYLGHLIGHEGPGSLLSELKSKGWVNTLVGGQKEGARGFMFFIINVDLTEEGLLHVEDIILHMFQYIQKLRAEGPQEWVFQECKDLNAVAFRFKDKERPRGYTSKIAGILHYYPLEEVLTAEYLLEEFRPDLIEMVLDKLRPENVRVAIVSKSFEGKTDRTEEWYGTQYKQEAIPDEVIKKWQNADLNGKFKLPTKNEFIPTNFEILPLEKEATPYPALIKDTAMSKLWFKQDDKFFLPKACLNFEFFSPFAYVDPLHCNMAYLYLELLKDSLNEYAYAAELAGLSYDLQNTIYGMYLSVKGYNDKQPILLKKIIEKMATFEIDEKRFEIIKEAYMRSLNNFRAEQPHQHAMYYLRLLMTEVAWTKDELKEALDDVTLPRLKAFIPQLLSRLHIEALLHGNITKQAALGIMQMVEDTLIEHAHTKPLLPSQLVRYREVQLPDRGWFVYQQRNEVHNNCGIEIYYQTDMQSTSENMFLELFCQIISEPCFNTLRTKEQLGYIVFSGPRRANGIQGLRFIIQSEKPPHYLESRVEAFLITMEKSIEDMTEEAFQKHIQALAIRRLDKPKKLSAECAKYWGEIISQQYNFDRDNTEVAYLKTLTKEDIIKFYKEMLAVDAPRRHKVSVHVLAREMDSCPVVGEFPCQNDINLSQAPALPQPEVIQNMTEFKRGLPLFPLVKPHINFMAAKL
* = called active by the depositor.

SMILES | IDE exosite inh
CCCNC(=O)N1[C@H](C#N)[C@@H](c2ccccc2-c2ccc(C)cc2)[C@@H]1CO | 2
COc1ccccc1CNC(=O)C[C@H]1CC[C@@H]2[C@H](COC[C@@H](O)CN2Cc2ccc3c(c2)OCO3)O1 | -0.15
CN(C)C(=O)c1ccc(-c2ccc([C@H]3[C@H]4CN(C(=O)C5CCCC5)CC(=O)N4[C@H]3CO)cc2)cc1 | 1.9
C/C=C/c1ccc([C@H]2[C@@H](CO)N(C(=O)C3CCC3)C23CN(C(=O)NC(C)C)C3)cc1 | 0.053
CN(C)C(=O)c1cccc(-c2ccc([C@@H]3[C@@H](C#N)N(C(=O)C4CCC4)[C@@H]3CO)cc2)c1 | -4.2*
CC(C)NC(=O)N1CCCCN2[C@@H](CO)[C@@H](c3ccc(Br)cc3)[C@@H]2C1 | 0.63
CCC(=O)N1CCCCN2[C@H](CO)[C@@H](c3ccc(C#Cc4cccnc4)cc3)[C@@H]2C1 | -5.2*
CC(C)NC(=O)N1CCCCN2[C@H](CO)[C@@H](c3ccc(C#C[C@H](C)O)cc3)[C@H]2C1 | 0.032
N#Cc1ccc(-c2ccc([C@H]3[C@@H](CO)N4CCCCN(S(=O)(=O)c5ccccc5)C[C@@H]34)cc2)cc1 | 3.5
Cc1noc(C)c1S(=O)(=O)Nc1ccc2c(c1)C(=O)N([C@@H](C)CO)C[C@@H](C)[C@H](CN(C)C(=O)Nc1cccc3ccccc13)OCCCC[C@@H](C)O2 | -1.7
CCN(C[C@@H]1[C@@H](c2ccc(-c3ccccc3)cc2)[C@H](CO)N1C(C)=O)C(C)=O | 0.43
COc1ccc(S(=O)(=O)Nc2cccc3c2O[C@H](CN(C)CC2CCCCC2)[C@H](C)CN([C@H](C)CO)C3=O)cc1 | -0.92
CCCNC(=O)N1CC(=O)N2[C@@H](CO)[C@H](c3ccc(-c4cccc(C)c4)cc3)[C@@H]2C1 | -16*
O=C(C1CCC1)N1CC(=O)N2[C@@H](CO)[C@@H](c3ccc(C#CCc4ccccc4)cc3)[C@@H]2C1 | -3.3*
COCC(=O)N1CCCCN2[C@H](C1)[C@@H](c1ccc(C#Cc3ccccc3)cc1)[C@@H]2CO | -5.9*
Cc1ccccc1-c1ccc([C@H]2[C@H]3CN(C(=O)c4cccnc4)CCCCN3[C@H]2CO)cc1 | 0.9
Cc1ccc(-c2ccc([C@H]3[C@@H](CO)N4CCCCN(C(=O)c5ccncc5)C[C@@H]34)cc2)cc1 | 0.15
COc1cccc(-c2ccccc2[C@H]2[C@@H](C#N)N(C(=O)c3ccccn3)[C@@H]2CO)c1 | -0.39
COc1ccccc1-c1ccccc1[C@H]1[C@@H](C#N)N(C(=O)CN(C)C)[C@H]1CO | -0.88
COc1ccc2c3c([nH]c2c1)[C@H](CO)N(C(=O)C1CCOCC1)CC31CCN(Cc2cccc(F)c2)CC1 | -0.017
OC[C@H]1Nc2ccc(C#Cc3ccc(F)cc3)cc2[C@@H]2[C@H]1CCN2Cc1ccc2c(c1)OCO2 | 2.4
Cc1cccc(-c2ccc([C@H]3[C@@H](CO)N4CCCCN(S(=O)(=O)c5ccccc5C)C[C@@H]34)cc2)c1 | 3.6
O=C(Nc1ccccc1F)N1CCCCN2[C@H](CO)[C@H](c3ccc(C4=CCCC4)cc3)[C@H]2C1 | 2.1
CC(C)NC(=O)N1CCCCN2[C@H](C1)[C@H](c1ccc(C#CC3CC3)cc1)[C@@H]2CO | -2.3
COC(=O)C[C@H]1C[C@H]2c3cc(NC(=O)c4ccc5c(c4)OCO5)ccc3O[C@H]2[C@H](CO)O1 | -0.24
SMILES | IDE exosite inh
CS(=O)(=O)Nc1ccc2c(c1)[C@@H]1C[C@@H](CC(=O)NCc3cc(F)ccc3F)O[C@H](CO)[C@@H]1O2 | 0.6
COc1ccccc1C#Cc1ccc([C@@H]2[C@@H](C#N)N(C(=O)C3CCCCC3)[C@@H]2CO)cc1 | -8.6*
O=C(Cc1ccccn1)N1CC(=O)N2[C@H](CO)[C@@H](c3ccc(C#CC4CC4)cc3)[C@@H]2C1 | 0.65
O=C(NC1CCCC1)N1CCCCN2[C@H](CO)[C@H](c3ccc(-c4ccccc4)cc3)[C@@H]2C1 | -0.47
Cc1cccc(-c2ccc([C@H]3[C@@H](CO)N4CCCCN(C(=O)c5ccc6c(c5)OCO6)C[C@H]34)cc2)c1 | -8.1*
CO[C@@H]1CN(C)C(=O)c2cc(NC(=O)C3CCOCC3)ccc2OC[C@@H](C)N(C(=O)Nc2ccc(C(F)(F)F)cc2)C[C@H]1C | -0.83
COc1ccc2c3c([nH]c2c1)[C@@H](CO)NCC31CN(C(=O)Nc2ccc3c(c2)OCO3)C1 | -0.42
Cc1ccc(S(=O)(=O)NCC[C@H]2CC[C@@H](NC(=O)c3cccnc3)[C@H](CO)O2)cc1 | 2.7
COc1ccc(C#Cc2ccc([C@H]3[C@H](CO)N4CCCCN(S(=O)(=O)c5ccccc5)C[C@@H]34)cc2)cc1 | 4.7
COc1cc(CN2CC3(CN(C(=O)Nc4c(C)noc4C)C3)c3c([nH]c4cc(OC)ccc34)[C@H]2CO)cc(OC)c1 | 0.21
C/C=C/c1ccc([C@H]2[C@@H](CO)N(C(=O)CN(C)C)[C@@H]2CNC(=O)CC)cc1 | 1.9
COc1cccc(NC(=O)Nc2ccc3c(c2)C(=O)N(C)C[C@@H](OC)[C@H](C)CN[C@H](C)CO3)c1 | 0.55

High-throughput results: PubChem, Broad Institute
